Experimental data as given in the supplement of paper PMC6555819.

What was measured:
Assay in all cases: PBM binding z-score (relative to random genomic background probes); higher = stronger binding; sequences stand for … in GC…GCGATTGACAGCGTAGAATGAAGG
[1] = tested on: FXR:RXRa (NR concentration 270 nM, RXRa partner concentration 90 nM)
Procedure, shortened: (§1)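 Random background probes are the reference for binding z-scores. These scores derive from regression-normalized fluorescence on custom Agilent 4×180K protein-binding microarrays incubated 1 h with ligand-free nuclear receptor dimers. Binding was detected with antibodies against each partner (one per run).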

[2] = tested on: LXRa:RXRa (NR concentration 270 nM, RXRa partner concentration 90 nM)
Procedure, shortened: as §1

[3] = tested on: LXRa homodimer (NR concentration 270 nM)
Procedure, shortened: as §1

[4] = tested on: LXRb:RXRa (NR concentration 270 nM, RXRa partner concentration 90 nM)
Procedure, shortened: as §1

[5] = tested on: LXRb homodimer (NR concentration 270 nM)
Procedure, shortened: as §1

[6] = tested on: PPARa:RXRa (NR concentration 270 nM, RXRa partner concentration 90 nM)
Procedure, shortened: as §1

[7] = tested on: PPARg:RXRa (NR concentration 180 nM, RXRa partner concentration 90 nM)
Procedure, shortened: as §1

[8] = tested on: PPARg:RXRa 270nM:90nM, anti-RXR (NR concentration 270 nM, RXRa partner concentration 90 nM)
Procedure, shortened: as §1

[9] = tested on: PPARg:RXRa 30nM:10nM, anti-RXR (NR concentration 30 nM, RXRa partner concentration 10 nM)
Procedure, shortened: as §1

[10] = tested on: PPARg:RXRa 90nM:30nM, anti-RXR (NR concentration 90 nM, RXRa partner concentration 30 nM)
Procedure, shortened: as §1

[11] = tested on: PPARg:RXRa DBDmut IVT, anti-RXR (DBD mutation: RXRa K156A/R161A, NR concentration 270 nM, RXRa partner concentration 90 nM)
Procedure, shortened: as §1

[12] = tested on: PPARg:RXRa IVT, anti-PPARg (NR concentration 270 nM, RXRa partner concentration 90 nM)
Procedure, shortened: as §1

[13] = tested on: PPARg DBDmut:RXRa IVT, anti-PPARg (DBD mutation: PPARg1 K132A/R137A, NR concentration 270 nM, RXRa partner concentration 90 nM)
Procedure, shortened: as §1

[14] = tested on: PPARg DBDmut IVT, anti-PPARg (DBD mutation: PPARg1 K132A/R137A, NR concentration 270 nM)
Procedure, shortened: as §1

[15] = tested on: PPARg homodimer (NR concentration 180 nM)
Procedure, shortened: as §1

[16] = tested on: PXR:RXRa (NR concentration 270 nM, RXRa partner concentration 90 nM)
Procedure, shortened: as §1

[17] = tested on: PXR homodimer (NR concentration 270 nM)
Procedure, shortened: as §1

[18] = tested on: RARa:RXR (NR concentration 270 nM, RXRa partner concentration 90 nM)
Procedure, shortened: as §1

[19] = tested on: RARa homodimer (NR concentration 270 nM)
Procedure, shortened: as §1

[20] = tested on: RARb:RXRa (NR concentration 270 nM, RXRa partner concentration 90 nM)
Procedure, shortened: as §1

| Sequence | PBM binding z-score [1] | PBM binding z-score [2] | PBM binding z-score [3] | PBM binding z-score [4] | PBM binding z-score [5] | PBM binding z-score [6] | PBM binding z-score [7] | PBM binding z-score [8] | PBM binding z-score [9] | PBM binding z-score [10] | PBM binding z-score [11] | PBM binding z-score [12] | PBM binding z-score [13] | PBM binding z-score [14] | PBM binding z-score [15] | PBM binding z-score [16] | PBM binding z-score [17] | PBM binding z-score [18] | PBM binding z-score [19] | PBM binding z-score [20] |
| --- | --- | --- | --- | --- | --- | --- | --- | --- | --- | --- | --- | --- | --- | --- | --- | --- | --- | --- | --- | --- |
| CCGACTGGGGCAGAAAGGTTACCAAACCATCCGG | 0.151 | 0.796 | -0.38 | 1.02 | -0.812 | 2.22 | 1.48 | 2.84 | 0.501 | 2.07 | 1.37 | 1.71 | -0.76 | -0.56 | 0.448 | 0.803 | -0.532 | 1.58 | -0.491 | 1.86 |
| CGAACCAGGTCAGAACAGGACAGTGAAGGATGAT | 2.83 | 1.68 | 0.0841 | 0.939 | -0.216 | 2.43 | 2.14 | 1.88 | 0.485 | 1.32 | 3.56 | 3.58 | 0.325 | -0.243 | 1.16 | 1.66 | -0.119 | 1.4 | 0.21 | 3.05 |
| CGTCCATGGTCAGCAGGTCAGTGAAAGCGACGTG | 0.175 | -0.104 | -0.348 | -0.0301 | -0.987 | 0.781 | -0.0482 | -0.0239 | -0.823 | -0.464 | 0.0989 | 0.518 | -0.843 | -0.979 | -0.43 | 0.159 | -0.486 | 0.728 | -0.616 | 2.28 |
| ACTATTAGTTGAGACGAGGGCAACGGATAGGTTG | 0.259 | 0.127 | -0.147 | 0.0625 | 0.209 | 0.0596 | 0.652 | -0.1 | -0.0194 | -0.207 | -0.0332 | 0.424 | 0.418 | 0.955 | 0.155 | 1.32 | 0.265 | 1.26 | 0.262 | 0.843 |
| CCTACTGGGCCATGGTCATTGATCAGTCAAAGCA | 0.0298 | -0.313 | -0.591 | -0.226 | -1.02 | 0.969 | 1.05 | 1.3 | -0.281 | 0.872 | 3.04 | 3.48 | -0.574 | -0.734 | 0.222 | -0.316 | -0.489 | -0.363 | -1.03 | 0.532 |
| TCTTGTAGATCAGCAGGTTAACAAAGCTGGCCAA | 0.321 | 0.368 | -0.313 | 0.507 | -0.6 | 1.21 | 0.102 | 1.77 | 2.61 | 2.21 | 1.62 | 0.747 | -0.763 | -0.365 | 0.0617 | 0.171 | -0.584 | 0.489 | -0.289 | 0.359 |
| ATACCAAGGTGATCGTGAGGCCGTTGATACTAAC | 0.369 | 0.246 | -0.0793 | 0.0516 | -0.198 | 0.139 | 0.361 | 0.165 | 0.0132 | 0.0891 | 0.533 | 1.06 | 0.198 | 0.471 | 0.381 | 0.595 | 0.275 | 1.03 | -0.0475 | 0.735 |
| TCGAGTAGGTTACCAATGGGGCTTTCAGCTTTCT | -0.0439 | 0.131 | -1.06 | 0.62 | -0.632 | 0.836 | -0.121 | 0.803 | 1.11 | 0.796 | 3.39 | 2.45 | -0.964 | 0.0286 | -0.411 | -0.0679 | -0.767 | -0.0921 | -1.47 | 0.762 |
| AGAACGAGGGCAATGAGTCGATAGCACGGGTGGC | 0.187 | -0.15 | -0.625 | -0.448 | -0.595 | 1.03 | 1.41 | 0.849 | 0.0259 | 0.789 | 3.4 | 2.38 | -0.0536 | -0.236 | -0.174 | 0.0741 | 0.415 | -0.0854 | -0.378 | 1.9 |
| AGAATGAGGTTAAGATCAGGGATACAGAATACAT | 2.25 | 1.75 | 0.0573 | 1.78 | 0.0208 | 3.7 | 2.77 | 2.46 | 0.866 | 1.71 | 3.07 | 2.89 | 0.847 | 0.843 | 0.828 | 1.23 | 0.547 | 2.08 | 0.49 | 1.92 |
| TCTTGTAGTTCAATAGAGGTTAAGAAAGTGCGCT | 2.33 | 5.37 | 2.45 | 3.06 | 0.28 | 2.28 | -0.0212 | 1.83 | 2.94 | 2.06 | 1.53 | 0.937 | 0.563 | 1.1 | 1.14 | 4.2 | 1.73 | 2.4 | 0.814 | 2.22 |
| ACAGACAGGTGAAGAAGGTAACTCAGGCTATCAT | 0.248 | 0.203 | -0.161 | 0.234 | -0.276 | 0.721 | 0.796 | 0.34 | 0.0156 | -0.0588 | 0.468 | 0.733 | 0.175 | 0.429 | 0.495 | 0.0318 | 0.0524 | 0.274 | 0.349 | 0.709 |
| CGAACTAGGTCTAGGACAGTGAATCTCCGCACGC | -0.409 | -0.606 | -0.429 | -1.12 | -0.723 | -0.176 | 0.461 | -0.367 | -0.539 | -0.377 | 2.28 | 1.58 | -0.66 | -0.934 | -0.583 | -0.626 | -0.327 | -0.766 | -0.883 | -0.221 |
